The panel holds about 83,000 compounds, 20% with a hit somewhere; the sample as a whole holds those more often.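 Activity criterion: percent growth below 10, measured after cells in 96-well plates were exposed to a single compound concentration for 48 hours.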 Values without a mark were called inactive. Calls of active or inactive are those of the source.
Test system: NCI/ADR-RES ovarian
Experiment: NCI-60 one-dose screen, 48 h (100 = growth as untreated, 0 = no growth, -100 = all killed)
Conditions: 10 µM unless noted
Experimental: Growth inhibition of the NCI/ADR-RES human […] tumor cell line is measured as a screen for anti-cancer activity. Cells are grown in 96 well plates and exposed to the test compound for 48 hours. Compounds are tested at a single concentration, which is 10^-5 M for most compounds. The reported endpoint is percent growth (GI% or GIPRCNT), where numbers from 0 - 100% represent growth inhibition, and numbers from -100% - 0 represent cell death. For example, a value of 40 represents 60% growth inhibition. A value of 0 means no net growth occurred over the course of the experiment. A value of -40 indicates 40% of cells at the beginning of the experiment died by the end of the experiment. A value of -100 means all cells are dead at the end of the experiment.
NCI-60 Human Tumor Cell Lines Screen was performed using the standard one-dose NCI protocol, which is described in more detail at https://dtp.cancer.gov/discovery_development/nci-60/default.htm.
Compounds with GIPRCNT values below 10 were considered active. Activity score was based on GIPRCNT using the following formula: […]
Score is 0 for GIPRCNT values of 100 or above, 50 for GIPRCNT values of 0, and 100 for GIPRCNT values of -100.

Compound	growth
[Cl][Hg][c]1cc[c]([Hg][Cl])o1	69.3%
CCCCCCCC[n+]1ccc2ccccc2c1	95.6%
C/C(=C\c1ccn(-c2ccccc2N)n1)[C@@H]1C[C@@H]2O[C@]2(C)CCC[C@H](C)[C@H](O)[C@@H](C)C(=O)C(C)(C)[C@@H](O)CC(=O)O1	-4.02% (active)
CO[C@H](C(=O)O)[C@@H]1Cc2cc3cc(OC4CC(OC5CC(O)C(O)C(C)O5)C(O)C(C)O4)c(C)c(O)c3c(O)c2C(=O)[C@H]1OC1CC(OC2CC(OC3CC(C)(O)C(O)C(C)O3)C(O)C(C)O2)C(O)C(C)O1 (stereo not given in full)	74%
CCCCCCCC[N+](C)(CCCCCCCC)CCCCCCCC	-100% (active)
O=C(NCCN1CC1)C(=O)NCCN1CC1	79.5%
CC(=O)O[C@H](C[C@H](C(C)C)N(C)C(=O)[C@@H](NC(=O)[C@H]1CCCCN1C)C(C)C)c1nc(C(=O)NC2CCC(C(=O)O)CC2)cs1 (stereo not given in full)	96.8%
CC1=C(CNO)C2=C(C)C3(CC3)[C@@](C)(O)C(=O)C2=C1	29.7%
COC(=O)[C@H](Cc1c[nH]c2ccccc12)NC(=O)[C@@H](OC)[C@@H]1Cc2cc3cc(OC4CC(OC5CC(O)C(O)C(C)O5)C(O)C(C)O4)c(C)c(O)c3c(O)c2C(=O)[C@H]1OC1CC(OC2CC(OC3CC(C)(O)C(O)C(C)O3)C(O)C(C)O2)C(O)C(C)O1 (stereo not given in full)	76.7%
COC(=O)[C@@H](C)C[C@H](Cc1ccccc1)NC(=O)c1csc([C@@H](C[C@H](C(C)C)N(C)C(=O)[C@@H](NC(=O)[C@H]2CCCCN2C)C(C)C)OC(C)=O)n1	5.63% (active)
COC(=O)[C@H](Cc1ccccc1)NC(=O)c1csc([C@@H](C[C@H](C(C)C)N(C)C(=O)[C@@H](NC(=O)[C@H]2CCCN2C)C2CC2)OC(C)=O)n1	53.3%
COC(=O)[C@@H](C)C[C@H](Cc1ccccc1)NC(=O)c1csc([C@@H](C[C@H](C(C)C)N(C)C(=O)C2(NC(=O)[C@H]3CCCCN3C)CC2)OC(C)=O)n1	61.8%
Oc1c(CCl)cc(Cl)cc1CCl	102%
COC(=O)[C@@H](C)C[C@H](Cc1ccccc1)NC(=O)c1nc([C@@H](C[C@H](C(C)C)N(C)C(=O)[C@@H](NC(=O)[C@H]2CCCCN2C)C(C)C)OC(C)=O)sc1C	16.5%
CCCCN1CCCC[C@@H]1C(=O)N[C@H](C(=O)N(C)[C@H](CCc1nc(C(=O)N[C@@H](Cc2ccccc2)C[C@H](C)C(=O)OC)cs1)C(C)C)[C@@H](C)CC	65.7%
O=[N+]([O-])c1cc(I)cc([N+](=O)[O-])c1	96.6%
C=C1[C@@H](C)[C@H]2[C@H](Cc3ccccc3)NC(=O)[C@]23[C@@H](O)/C=C/[C@@](C)(O)C(=O)[C@@H](C)C/C=C/[C@H]3[C@@H]1O	94.6%
OCc1ccc2c(c1)OCO2	105%
Cc1cccc(N2CCN(C(C)C#N)CC2)c1 (stereo not given)	96.9%
CCC(C)(C)[C@H](NC(=O)[C@H]1CCCCN1C)C(=O)N(C)[C@H](C[C@@H](OC(C)=O)c1nc(C(=O)N[C@@H](Cc2ccccc2)C[C@H](C)C(=O)O)cs1)C(C)C	16.8%

Compound	growth
O=[N+]([O-])c1cc([N+](=O)[O-])c(Nn2c3ccccc3c3ccccc32)c([N+](=O)[O-])c1	7.52% (active)
CC(CO)NC1CCCCC1 (stereo not given)	116%
CC(=O)/C=C/c1ccc2c(c1)OCO2	113%
Cn1cc(-c2csc(-c3cn(CCN4CCOCC4)c4ccccc34)n2)c2cccnc21	31.4%
O=C(O)c1ccc([S-])cc1.[Au+].c1ccc(CN2[CH-]N(Cc3ccccc3)C(c3ccccc3)=C2c2ccccc2)cc1	3.13% (active)
COc1ccc(C(=O)c2cc(OC)c(OC)c(OC)c2)cc1OC(C)=O	7.97% (active)
CCOC(=O)C(Cc1ccc(N(CCCl)CCCl)cc1)NC(=O)C(CC(C)C)NC(C)=O (stereo not given)	46.6%
COc1ccc(/C=C\c2cc(OC)c(OC)c(OC)c2)c(NS(=O)(=O)c2ccc(F)cc2)c1O	2.13% (active)
COc1cc(/C=N/C2=C(C#N)C(c3ccco3)c3c(c4cc(C)ccc4oc3=O)O2)cc(OC)c1OC (stereo not given)	96.3%
CN1C(=O)C(=Cc2cn(Cc3ccccc3)c3ccccc23)C(=O)N(C)C1=O	89%
CC1CN1CCCCN1CC1C (stereo not given)	108%
CN1CCC(O)(c2ccc(F)cc2)C(C(=O)c2ccc(F)cc2)C1 (stereo not given)	103%
O=C(CC1(O)C(=O)Nc2ccc(Br)cc21)c1ccc(C(=O)NCC2CCC3(CC2)OOC2(CCCCC2)OO3)cc1 (stereo not given)	64.6%
CC(=O)O[C@H](C[C@H](C(C)C)N(C)C(=O)[C@@H](NC(=O)[C@H]1CCCN1C)C(C)C)c1nc(C(=O)N[C@@H](Cc2ccccc2)C[C@H](C)C(=O)O)c(C)s1	5.87% (active)
COc1ccc(/C=C\c2cc(OC)c(OC)c(OC)c2)cc1OCC(=O)Nc1nc2ccc(OC(F)(F)F)cc2s1	-7.34% (active)
C=C1C(=O)O[C@H]2[C@H]1CC/C(COC(=O)C(=O)c1cn(Cc3ccccc3)c3ccccc13)=C\CC[C@@]1(C)O[C@@H]21	-1.18% (active)
CN[C@]1(c2ccccc2Cl)CCCC[C@H]1NCCCN1CCN(C)CC1	101%
C[C@@H]1CCC2[C@@H](C)[C@H](OC(=O)CCC(=O)NCCNC(=O)Cc3cc(=O)oc4cc(N(C)C)ccc34)O[C@@H]3O[C@]4(C)CC[C@@H]1C23OO4 (stereo not given in full)	16.6%
CCOC(=O)CCN(C)C1=Nc2ccc(Cl)cc2C(c2ccccc2)=[N+]([O-])C1	104%
NC(N)=N/N=C\c1c[nH]c2ccc(Br)cc12	87%
